Most compounds without a hit are left out; they make up all but 3.7% or so of the library.
RE007 growth inh: less growth of the S. pombe RE007 Vpr strain. Potency, µM (top dose mostly 92.2 µM), actives largely listed as inhibitors. actives 0.21% (n = 360,000). S. pombe RE007 Vpr strain, BacTiter-Glo ATP luminescence, 24 h; active = well fitted falling curve with a large enough effect; inconclusive = small, poorly fitted or top-dose-only effect; inactive = no such curve, though single readings can be large or run the other way; also: nearly all actives have a fitted effect of over 50% in size
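Fission yeast RE007 carrying one integrated HIV-1 vpr copy, seeded at OD 0.01 in PMG+AL medium with 23 nL pinned compound. Grown 24 h at 30 degrees; viability read by BacTiter-Glo luminescence after 5 min.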
Tb PYK inh: inhibitors of Trypanosoma brucei pyruvate kinase; Q57TT1; TbPYK enzyme, Kinase-Glo Plus ATP luminescence, 45 min; Potency, µM (highest dose often 76.8 µM), actives largely listed as inhibitors; actives 0.12% (n = 410,000); AID 624173; also: nearly all actives have a fitted effect of over 50% in size
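TbPYK + substrate in 50 mM TEA pH 7.2, 100 mM KCl, 10 mM MgCl2, 0.05% BSA, 0.01% Tween-20; cpd pinned; ADP 130 uM final; 45 min RT; Kinase-Glo Plus 10 min; luminescence endpoint.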
FMDV antiviral: blocks foot and mouth disease virus. actives 1.2% (n = 410,000). FMDV antiviral cell-based qHTS. Potency, µM (top dose mostly 57.9 µM), hits mostly inhibitors; calls by dose curve; tested in HEK293T cells; also: read-out not given here; nearly all actives have a fitted effect of over 45% in size
Sm TGR inh: inhibitors of Schistosoma mansoni thioredoxin glutathione reductase | purified TGR, DTNB reduction, TNB absorbance 405 nm | Q962Y6 | actives 3% (n = 360,000) | Potency, µM (doses to about 114 µM), most hits filed as inhibitors; also: nearly all actives have a fitted effect of over 60% in size
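Kinetic colorimetric format: TGR-catalysed, NADPH-driven DTNB reduction monitored via TNB absorbance. Enzyme dispensed at 20 nM; compound exposure 15 min at room temperature before reaction start.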
Of the large screens only hits and unclear results are named; the others gave an inactive call; ! = repeats disagree. Unless noted, calls follow the shape of the dose curve; as a rule, active = well fitted curve in the direction sought with a large enough effect; inconclusive = small, poorly fitted or top-dose-only effect, or another doubt; inactive = no such curve, though single readings can be large; an effect the other way counts as inactive or inconclusive.

COc1ccc(C(=O)/C=C/C(=O)N(CC(=O)NC2CCCCC2)Cc2ccccc2OC)c(O)c1	FMDV antiviral 7.94µM, Sm TGR inh 1µM
Cc1cccc(-c2n[nH]c(=S)n2-c2ccccc2)c1[N+](=O)[O-]	Tb PYK inh 7.08µM
Cc1ccc(-n2c(O)c(/C=C3/C(c4ccccc4)=Nc4ccccc43)c(=O)[nH]c2=O)cc1	FMDV antiviral inconclusive, Sm TGR inh inconclusive (no result: RE007 growth inh)
O=C(CN1CCCN(S(=O)(=O)c2ccc(Br)cc2)CC1)Nc1cccc(C(F)(F)F)c1	Sm TGR inh 35.5µM (no result: RE007 growth inh)
O=C(CSc1n[nH]c(-c2cccs2)n1)N1CCN(S(=O)(=O)c2ccc3ccccc3c2)CC1	FMDV antiviral 22µM
Cc1sc2ncnc(N3CCC(C(=O)Nc4cc(Cl)ccc4Cl)CC3)c2c1C	none
COc1ccc(CCNC(=O)c2nc(SCc3ccc(C)cc3)ncc2Cl)cc1OC	FMDV antiviral inconclusive (no result: RE007 growth inh)
COc1ccc([C@]23Cc4cc(OC)c(OC)cc4C(O2)c2c(c4ccccc4oc2=O)O3)cc1	Sm TGR inh 3.98µM (no result: RE007 growth inh, Tb PYK inh, FMDV antiviral)
O=C(NC1CCCC1)C(c1ccc(F)cc1)N(Cc1ccc(Cl)cc1)C(=O)CCl (stereo not drawn)	FMDV antiviral inconclusive, Sm TGR inh 2.8µM
CCC1CCCCN1C(=O)c1c[nH]c2ccc(S(=O)(=O)Nc3cccc(OC)c3)cc2c1=O (stereo not drawn)	none (no result: RE007 growth inh)
O=C1/C(=C/c2ccncc2)SC(=S)N1Nc1ccccc1	FMDV antiviral 20µM, Sm TGR inh 3.2µM
N#Cc1ccccc1S(=O)(=O)N1CCCC(c2nc3c(nnn3Cc3cccc(Cl)c3)c(=O)[nH]2)C1 (stereo not drawn)	none (no result: RE007 growth inh)
COc1ccc(N2C(=O)/C(=C/c3ccc(C)o3)C(=O)NC2=S)c(OC)c1	Tb PYK inh inconclusive, FMDV antiviral 20µM, Sm TGR inh 1.26µM
COc1cc2ncc(-c3ccccc3)nc2cc1OC	none (no result: RE007 growth inh, Tb PYK inh, Sm TGR inh)
CCN(C(=O)c1cnc(N2CCN(c3ncccn3)CC2)c2ccccc12)c1cccc(Cl)c1	FMDV antiviral 20µM
Oc1ccc(Cl)cc1C1=NNC(c2cc(Br)cc3c2OCOC3)C1 (stereo not drawn)	Sm TGR inh 25.1µM
COc1ccc(S(=O)(=O)CCC(=O)Nc2c(C)cccc2C)cc1	Sm TGR inh 39.8µM
COC(=O)c1ccc(C(=O)OC)c(NC(=O)Oc2ccccc2)c1	none
Cn1c(CNC(=O)c2ccco2)nnc1SCC(=O)c1ccc(F)cc1	Sm TGR inh 10µM
CNC(=O)c1sc(N2N=C3/C(=C\c4ccccc4)CCCC3C2c2ccccc2)nc1C (stereo not drawn)	FMDV antiviral 31.6µM (no result: Sm TGR inh)
COc1ccc(OCC2c3cc(OC)c(OC)cc3CCN2C(=O)COc2ccc(Cl)cc2Cl)cc1 (stereo not drawn)	none (no result: RE007 growth inh)
CCn1cc(Br)c(C(=O)N2CCN(c3ccccc3)CC2)n1	none (no result: FMDV antiviral)
O=C(/C=C/c1ccco1)N1CCN(S(=O)(=O)c2ccc(F)c(F)c2F)CC1	Sm TGR inh 5.01µM
COc1ccc2cc(CCNC(=O)c3ccc(Br)o3)c(=O)[nH]c2c1	Sm TGR inh inconclusive
O=C1/C(=C\c2cccnc2)CCc2ccccc21	RE007 growth inh inconclusive
O=C(COc1ccc(Cl)cc1Cl)NC(=S)Nc1ccc(CN2CCOCC2)cc1	FMDV antiviral 28µM
O=C1C(Cl)=C(N2CCC(C(=O)O)CC2)C(=O)c2ccccc21	FMDV antiviral 35.5µM
CN1C(=O)CC(C)(c2ccccc2)C1=O (stereo not drawn)	none (no result: RE007 growth inh, FMDV antiviral, Sm TGR inh)
CSc1ncc(/C=C2/C(=O)NC(=O)N(c3ccc(C)cc3)C2=O)cn1	Sm TGR inh 2.51µM
CC(C)CN(Cc1c(O)ccc2ccccc12)CC(C)C	none (no result: Sm TGR inh)
CSc1ccc(-c2nnn(CC(=O)Nc3sc4c(c3C#N)CCC(C(C)(C)C)C4)n2)cc1 (stereo not drawn)	none (no result: RE007 growth inh)
CCN(CC)CCN(C(=O)CCS(=O)(=O)c1ccccc1)c1nc2cc3c(cc2s1)OCO3	Sm TGR inh 8.9µM
COc1ccc(CNc2nc(-c3ccco3)nn2C(=O)c2ccccc2Cl)cc1	none (no result: RE007 growth inh)
O=[N+]([O-])c1cc(C=Nc2ccc3ccccc3c2)ccc1Br	Sm TGR inh 44.7µM
COCCN1CCN(C(=O)c2cnn(-c3ncc4c(n3)-c3ccc(OC)cc3CC4)c2C2CC2)CC1	none (no result: RE007 growth inh, Tb PYK inh, Sm TGR inh)
O=C(CN1c2ccc(Br)cc2-c2ccccc2S1(=O)=O)N1CCCCC1	none (no result: RE007 growth inh)
Cc1c(Cl)cccc1NC(=O)Cn1c(CCC(=O)O)ccc1-c1cccs1	none (no result: RE007 growth inh)
Cc1ccc(CNC(=O)CCCn2c(=O)c3ccccc3n(Cc3ccc(Cl)cc3)c2=O)cc1	none (no result: RE007 growth inh)
COc1ccc(N=Cc2c(O)c3ccccc3n2C(C)=O)cc1	RE007 growth inh inconclusive, Sm TGR inh 28µM
CCOC(=S)SCC(=O)Nc1ncc(C)s1	FMDV antiviral 25µM
c1nc(N2CCOCC2)c2cc(-c3ccoc3)ccc2n1	none (no result: RE007 growth inh, Tb PYK inh, Sm TGR inh)
O=C1NC(=S)NC(=O)C1=Cc1ccc(Br)s1	Tb PYK inh inconclusive, FMDV antiviral inconclusive, Sm TGR inh 20µM
C=CCn1c(C)cc(C)c(C#N)c1=O	none
O=C(/C=C/c1ccco1)NC(=S)Nc1ccccc1N1CCCC1	none (no result: Sm TGR inh)
O=C(Nc1nc2ccccc2s1)C1CCN(S(=O)(=O)c2cc([N+](=O)[O-])ccc2Cl)CC1	FMDV antiviral 35µM, Sm TGR inh inconclusive
Nc1nc2c(s1)COc1ccccc1-2	none
Cc1ccc(N2C(=O)NC(=O)/C(=C/c3cnn(-c4ccc(C)cc4)c3)C2=O)cc1	FMDV antiviral inconclusive
Cc1ccccc1OCC(=O)Nc1nnc(S(=O)(=O)N(C)c2ccccc2)s1	none (no result: RE007 growth inh)
CCOc1ccc(NC(=O)CN(C)C(=O)c2cc(-c3ccco3)nc3ccccc23)cc1OCC	none (no result: Sm TGR inh)
CC(=O)OCC1=C(C(=O)O)N2C(=O)C(NC(=O)c3ccc(COc4ccc(Cl)cc4)o3)C2SC1 (stereo not drawn)	Sm TGR inh 22µM
Cc1sc2ncnc(N3CCC(C(=O)N(C)CC(=O)Nc4ccccc4Cl)CC3)c2c1C	FMDV antiviral 22µM
C=CCNC(=S)Nc1c(C(=O)OC)[nH]c2cc(OC)ccc12	Sm TGR inh 1.8µM
N#Cc1ccc(NC(=O)CCc2ccc(S(=O)(=O)N3CCOCC3)cc2)cc1	FMDV antiviral 28µM (no result: Tb PYK inh)
Cc1nnc(SCC(=O)N2N=C(c3ccc(Cl)cc3)CC2c2ccco2)[nH]c1=O (stereo not drawn)	RE007 growth inh inconclusive, Sm TGR inh 12.6µM
COc1cccc(OC)c1C(=O)Nc1cc(Cl)ccc1N1CCOCC1	none
COc1ccc(C(=O)n2nc(-c3ccco3)nc2NCc2cccs2)cc1	Sm TGR inh 11µM (no result: RE007 growth inh)
CC12CC3CC(C)(C1)CC(C(=O)NCc1ccco1)(C3)C2	Tb PYK inh inconclusive
O=C(O)c1ccc(NC(=S)NC(=O)c2cncc(Br)c2)cc1	Sm TGR inh 11µM
CCOc1ccc(N2C(=O)/C(=C/c3ccccc3OCC(=O)OC)N(CC(=O)OC)C2=S)cc1	none (no result: Sm TGR inh)

Assay outcomes (PubChem BioAssay)
